Screens from PubChem.
The list is not random: actives were taken first. Their share in the collection is about 3.9%.
ATXN viability – Viability Counterscreen for Primary qHTS for Inhibitors of ATXN expression; Potency, µM (highest dose often 56.7 µM), usual class: cytotoxic; 400,000 compounds, 0.49% hits; S2 cells (HEK-293 line with an ATXN2-luciferase reporter) viability, CellTiter-Fluor protease fluorescence, 24 h; note: nearly all actives have a fitted effect of over 40% in size
ATXN2 expr inh – Primary qHTS for Inhibitors of ATXN expression; Potency, µM (titrated, usually from 57 µM), inactives show top-dose activity change, negative = inhibition, hits mostly inhibitors; HEK-293 ATXN2-luciferase reporter, luminescence, 24 h; 360,000 compounds, 0.72% hits; note: % is set by controls: 0 for no effect and ±100 for the full control effect; nearly all actives have a fitted effect of over 55% in size
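qHTS (up to 57 uM final) was run with 24 h compound exposure of reporter cells at 37 °C. Each well was multiplexed: SteadyGlo luminescence measured ATXN2-luciferase expression after a fluorogenic Gly-Phe-AFC viability readout (25 uM final).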
HepG2 tox – qHTS for Inhibitors of TGF-b: Cytotox Counterscreen. 410,000 compounds, 0.76% hits. Potency, µM (doses to about 46.1 µM), for the others: at the top dose activity change, negative = cytotoxicity, most hits filed as cytotoxic. HepG2 CAGA-GFP viability, ATP luminescence, 18 h
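CellTiter-Glo luminescence gave cytotoxicity after 18 hours at 37 degrees C. The cells were HepG2 CAGA-GFP in 1% FBS DMEM, stimulated with 500 pg/mL TGF-beta after compound addition. %Activity was normalised to no-cell wells (complete cell-killing) and DMSO (no toxicity), and curves were fitted and classified.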
HT1080-NT tox – qHTS for induction of synthetic lethality in tumor cells producing 2HG: qHTS for the HT-1080-NT fibrosarcoma cell line; Potency, µM (doses to about 46.1 µM), without a hit: at the highest dose activity, negative = less viability, actives largely listed as cytotoxic; 360,000 compounds, 1.6% hits; HT-1080-NT fibrosarcoma viability, CellTiter-Glo ATP luminescence, 48 h;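 note: NT is the 2HG producing partner of a matched IDH1 knockdown line; 0% = DMSO-treated cells and -100% = media-only wells without cells; nearly all actives have a fitted effect of over 55% in size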
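Viability of the 2HG-overproducing fibrosarcoma line after 48 hours of compound exposure at 37 degrees C was determined by luminescence with CellTiter-Glo, and concentration-effect curves were then fitted and categorized.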
TGFb inhibitor – qHTS for Inhibitors of TGF-b; AID 588855, 2011; Potency, µM (doses to about 46.1 µM), for inactives: top-dose activity, negative = inhibition, hits mostly inhibitors; 410,000 compounds, 1.2% hits; HepG2 CAGA-GFP TGF-b/SMAD3 reporter, GFP fluorescence, 18 h; TGF-beta stimulated, 500 pg/mL final; note: % is set by controls: 0 for no effect and ±100 for the full control effect; nearly all actives have a fitted effect of over 65% in size
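Inhibition was scored as loss of TGF-beta-induced (500 pg/mL final, 18 hours, 37 degrees C) GFP in HEPG2 cells carrying a CAGA-GFP reporter, in DMEM with 1% FBS. Well GFP was summed per cell; Activity was normalised to unstimulated and stimulated DMSO wells, then concentration-response fitting.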
HT1080 IDH1KD tx – qHTS for induction of synthetic lethality in tumor cells producing 2HG: qHTS for the HT-1080-IDH1KD cell line; HT-1080 IDH1 knockdown viability, ATP luminescence, 48 h; Potency, µM (top dose mostly 46.1 µM), for inactives: top-dose activity, negative = toxicity, most hits filed as cytotoxic; 360,000 compounds, 2% hits;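 note: 0% = DMSO wells and -100% = cell-free medium wells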
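Knockdown cells (IDH1KD HT-1080) received compounds 2 h after plating at 750 cells/well and were kept 48 h at 37 °C in 5% FBS RPMI. A CellTiter-Glo luminescence read gave % activity for curve fitting.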
* = called active by the depositor; [ ] = dose if it differs, or a comment. Calls come from the whole dose curve; as a rule, active = well fitted curve in the direction sought with a large enough effect; inconclusive = small, poorly fitted or top-dose-only effect, or another doubt; inactive = no such curve, though single readings can be large; an effect the other way counts as inactive or inconclusive. Potency is the fitted concentration of half-maximal effect.

For O=C(Nc1ccc(Cl)cc1)Nc1nnc(-c2ccncc2)s1 the results were ATXN viability inconclusive, ATXN2 expr inh inconclusive, HepG2 tox 4%, HT1080-NT tox 8%, TGFb inhibitor inconclusive and HT1080 IDH1KD tx 11%.
`CS(=O)(=O)c1ccc(C(=O)Nc2ccc(Cl)c(-c3ccccn3)c2)c(Cl)c1` gave ATXN2 expr inh -5%.
Screening COc1ccccc1-c1nnc2n1N=C(c1ccc(O)c(O)c1)CS2 returned ATXN viability inconclusive, ATXN2 expr inh -15%, HepG2 tox 3%, HT1080-NT tox 0.21µM*, TGFb inhibitor inconclusive and HT1080 IDH1KD tx inconclusive.
CC1C=CC=CC=CC=CC=CC=CC=CC(OC2OC(C)C(O)C(N)C2O)CC2OC(O)(CC(O)CC(O)C(O)CCC(O)CC(O)CC(=O)OC(C)C(C)C1O)CC(O)C2C(=O)O (configuration not stated) was read as ATXN viability inconclusive, ATXN2 expr inh -5%, HepG2 tox 0%, HT1080-NT tox 4.6µM*, TGFb inhibitor inconclusive and HT1080 IDH1KD tx 9.2µM*.
CN(C(=S)NC(=O)Cc1ccccc1)c1ccccc1 was read as ATXN viability inactive, ATXN2 expr inh -11%, HepG2 tox -55%, HT1080-NT tox inconclusive, TGFb inhibitor inconclusive and HT1080 IDH1KD tx 18µM*.
COC(=O)c1c(SCC(=O)Nc2ccccc2OC)[nH]c2ccccc2c1=O was read as ATXN viability inconclusive, ATXN2 expr inh 0%, HepG2 tox -20% and TGFb inhibitor inconclusive.
For COc1ccc(/C=C/c2cc(-c3ccc(C)cc3)o[n+]2C)cc1 the results were ATXN viability inconclusive, ATXN2 expr inh inconclusive, HepG2 tox -51%, HT1080-NT tox 15µM*, TGFb inhibitor 10µM* and HT1080 IDH1KD tx 6.5µM*.
COc1ccc(CN(Cc2ccccc2)C(=O)c2cccc(C#N)c2)cc1COc1ccc(NC(C)=O)cc1 was read as HT1080-NT tox -1% and HT1080 IDH1KD tx -1%.
`CC(C)N1C(=O)S/C(=C\c2ccc(-c3ccc(Cl)c(C(=O)O)c3)o2)C1=O` gave HepG2 tox 13µM*, HT1080-NT tox -23%, TGFb inhibitor 2% and HT1080 IDH1KD tx -17%.
For Fc1ccc(/C=C\c2nccc3c2[nH]c2ccccc23)cc1 the results were ATXN viability inactive, ATXN2 expr inh 14%[11.3 µM], HepG2 tox -50%, HT1080-NT tox inconclusive, TGFb inhibitor inconclusive and HT1080 IDH1KD tx 23µM*.
CNC(=S)N/N=C/c1cc(Br)cc(Br)c1O was read as ATXN viability inactive, ATXN2 expr inh -24%, HepG2 tox 7%, HT1080-NT tox inconclusive, TGFb inhibitor -14% and HT1080 IDH1KD tx 23µM*.
CCCCC[C@H](C)N1C[C@@H](COCc2ccccc2)Oc2cc(N3CC[C@H](N(C)C)C3)ccc2S1(=O)=O was read as ATXN viability inconclusive, ATXN2 expr inh inconclusive, HT1080-NT tox inconclusive and HT1080 IDH1KD tx -25%.
CCc1nnc(NC(=O)CSc2nnc(-c3ccncc3)n2C)s1 was read as ATXN viability inactive, ATXN2 expr inh inconclusive, HepG2 tox 0%, HT1080-NT tox 16%, TGFb inhibitor -16% and HT1080 IDH1KD tx 9%.
For CCN(C(=O)C1CCCN(c2ncnc3c2nc2n3CCCCC2)C1)c1cccc(C)c1 (configuration not stated) the results were ATXN viability inconclusive, ATXN2 expr inh inconclusive, HepG2 tox -24% and TGFb inhibitor inconclusive.
For COC(=O)C1CCN(Cc2ccc3c(c2)CN(C(=O)C(C)N2CCOCC2)CCO3)CC1 (configuration not stated) the results were ATXN viability inactive.
`CC(=O)OCC(NC(=O)C(C)NC(=O)OC(C)(C)C)C1OC(n2cc(C)c(=O)[nH]c2=O)C(OC(C)=O)C1OC(C)=O` (configuration not stated) gave HepG2 tox -8% and TGFb inhibitor -15%.
For COc1ccccc1NC(=O)CN1CCN(CC(=O)Nc2ccc(F)c(F)c2)CC1 the results were ATXN viability inactive, ATXN2 expr inh 6%, HepG2 tox -54% and TGFb inhibitor 6.3µM*.
Nc1nc(=S)c2ncn(C3OC(CO)C(O)C3O)c2[nH]1 (configuration not stated) was read as ATXN viability inactive, ATXN2 expr inh -24%, HepG2 tox -63%, HT1080-NT tox 15µM*, TGFb inhibitor inconclusive and HT1080 IDH1KD tx 21µM*.
Screening O=S(=O)(c1ccc2nc(Nc3ccccc3)ccc2c1)N1CCCCC1 returned ATXN viability inactive, ATXN2 expr inh -5%, HepG2 tox -31%, HT1080-NT tox inconclusive, TGFb inhibitor inconclusive and HT1080 IDH1KD tx 26µM*.
Screening N#CC1=C(N)Oc2cc(N)ccc2C1c1cccc(F)c1 (configuration not stated) returned ATXN viability inactive, ATXN2 expr inh -15%, HepG2 tox 0%, HT1080-NT tox 2.9µM*, TGFb inhibitor -6% and HT1080 IDH1KD tx 2.3µM*.
For Cc1cccc(-c2nc(CN3CCCC(C(=O)NC4CCCCCC4)C3)c(C)o2)c1 (configuration not stated) the results were ATXN viability inconclusive, ATXN2 expr inh -17%, HepG2 tox -59%, HT1080-NT tox 20µM*, TGFb inhibitor 11µM* and HT1080 IDH1KD tx inconclusive.
CC1=NN(c2ccccc2)C(=O)/C1=C\c1ccc(Oc2ccc([N+](=O)[O-])cc2[N+](=O)[O-])cc1 was read as ATXN viability inactive, ATXN2 expr inh -22%[11.3 µM], HepG2 tox 0%, HT1080-NT tox 21µM*, TGFb inhibitor inconclusive and HT1080 IDH1KD tx 10µM*.
COC(=O)C1CCCCN1Cc1ccc2c(c1)CN(Cc1cnn(-c3ccccc3)c1)CCO2 (configuration not stated) was read as ATXN viability inactive.
Screening CCC(=O)N1CCc2cc(S(=O)(=O)CCC(=O)N3CCN(c4cccc(C)c4)C(C)C3)ccc21 (configuration not stated) returned ATXN viability inactive, ATXN2 expr inh inconclusive, HepG2 tox -32% and TGFb inhibitor -4%.
For CCCCC(C)Sc1nc2c([nH]1)c(=S)n(C)c(=O)n2C (configuration not stated) the results were ATXN viability inconclusive, ATXN2 expr inh -28%, HepG2 tox 3%, HT1080-NT tox 8%, TGFb inhibitor inconclusive and HT1080 IDH1KD tx inconclusive.
